Results from the supplement of paper PMC12024424.
Counter-ions that a name gives are not always drawn.

Tested on: Staphylococcus aureus Sa2 (MRSA, cystic fibrosis isolate)
Assay: growth reduction vs untreated control (viable cell count); higher = stronger antibacterial activity; extreme values may be limits of the assay
Conditions: 0.1 mM; 24 h
Experimental: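 Single-dose screen of the MedChem Express Drug Repurposing Library (0.1 mM, 1% DMSO) against planktonic MRSA S. aureus Sa2 (CF isolate) in TSB in 96-well plates, 37 °C aerobic, 24 h. Assays were run in triplicate and repeated twice.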

Row | SMILES | growth reduction [%]
1 | COc1cccc2c1C(=O)c1c(O)c3c(c(O)c1C2=O)C[C@@](O)(C(=O)CO)C[C@@H]3O[C@H]1C[C@H](N)[C@@H](O)[C@H](C)O1 [Epirubicin (hydrochloride)] | 100
2 | Cc1ccc([C@@H]2O[C@H](CO)[C@@H](O)[C@H](O)[C@H]2O)cc1Cc1ccc(-c2ccc(F)cc2)s1 [Canagliflozin] | 100
3 | CCOc1cc2ncc(C#N)c(Nc3ccc(F)c(Cl)c3)c2cc1NC(=O)/C=C/CN(C)C [Pelitinib] | 97
4 | N[C@@H](Cc1cc(I)c(Oc2cc(I)c(O)c(I)c2)c(I)c1)C(=O)O [L-Thyroxine (sodium salt pentahydrate)] | 100
5 | CCc1nc(-c2cccc(C)c2)c(-c2ccnc(NC(=O)c3ccccc3)c2)s1 | 100
6 | O/N=c1\cc(-c2cc3sccc3cn2)oc2ccc(CCCN3CCOCC3)cc12 [Foliglurax (monohydrochloride)] | 100
7 | O=C(O)CCCc1cc2cc(Cl)ccc2n1S(=O)(=O)c1ccc2ncsc2c1 [Lanifibranor] | 99
8 | CC/C(=C(\c1ccccc1)c1ccc(OCCN(C)C)cc1)c1ccccc1 [Tamoxifen] | 100
9 | Clc1ccc(C(Cn2ccnc2)OCc2c(Cl)cccc2Cl)c(Cl)c1 (configuration not stated) [Isoconazole (nitrate)] | 100
10 | Cn1c(O)c(C2=c3ccccc3=NC2=O)c2ccccc21 [Meisoindigo] | 100
11 | COC(=O)C1=C(C)NC(C)=C(C(=O)OC(C)C)C1c1cccc2nonc12 (configuration not stated) [Isradipine] | 100
12 | Clc1ccc(CSC(Cn2ccnc2)c2ccc(Cl)cc2Cl)cc1 (configuration not stated) [Sulconazole (mononitrate)] | 100
13 | Clc1ccc(CCC(Cn2ccnc2)Sc2c(Cl)cccc2Cl)cc1 (configuration not stated) [Butoconazole (nitrate)] | 100
14 | CC(C)(C)NCC(O)COc1ccccc1C1CCCC1 (single isomer, unassigned; (+)) [(+)-Penbutolol] | 94
15 | C#C[C@]1(O)CC[C@H]2[C@@H]3CCc4cc(OC5CCCC5)ccc4[C@H]3CC[C@@]21C [Quinestrol] | 99
16 | CC1=CC(=O)c2ccccc2C1=O [Menadione] | 100
17 | Cc1cc(C2CCCCC2)n(O)c(=O)c1 [Ciclopirox] | 100
18 | CCOc1cc(CC(=O)N[C@@H](CC(C)C)c2ccccc2N2CCCCC2)ccc1C(=O)O [Repaglinide] | 100
19 | CC(=O)[C@]1(O)Cc2c(O)c3c(c(O)c2[C@@H](O[C@H]2C[C@H](N)[C@H](O)[C@H](C)O2)C1)C(=O)c1ccccc1C3=O [Idarubicin (hydrochloride)] | 100

Row | SMILES | growth reduction [%]
20 | CC(=O)c1cc2c(o1)C(=O)c1ccccc1C2=O [Napabucasin] | 100
21 | COc1cc(C)c2c(Oc3cccc(C(F)(F)F)c3)c(OC)cc(NC(C)CCCN)c2n1 (configuration not stated) [Tafenoquine (Succinate)] | 100
22 | CC(C)(O)c1ccccc1CC[C@@H](SCC1(CC(=O)O)CC1)c1cccc(/C=C/c2ccc3ccc(Cl)cc3n2)c1 [Montelukast (sodium)] | 100
23 | CN(CCCCCCCCCCN(C)C(=O)Oc1cccc([N+](C)(C)C)c1)C(=O)Oc1cccc([N+](C)(C)C)c1 [Demecarium Bromide] | 98
24 | NC(=O)c1cccc2cn(-c3ccc([C@@H]4CCCNC4)cc3)nc12 [Niraparib (tosylate)] | 99
25 | Cc1cc(-c2nc(CN3CCNCC3)no2)cc2c1C(=O)N(Cc1ccc(OC(F)(F)F)cc1)C2 | 100
26 | NC1=NCC2c3ccccc3Cc3ccccc3N12 (configuration not stated) [Epinastine] | 100
27 | O=c1[nH]cnc2c1cnn2[C@@H]1O[C@H](CO)[C@@H](O)[C@H]1O [Allopurinol riboside] | 100
28 | CCc1cc(-c2noc(-c3cc(OC)nc(C4CCCC4)c3)n2)cc(C)c1OC[C@@H](O)CO [Cenerimod] | 100
29 | COc1cc(/C=C/c2ccc(O)cc2)cc(OC)c1 [Pterostilbene] | 100
30 | Clc1ccc(CSC(Cn2ccnc2)c2ccc(Cl)cc2Cl)cc1 (configuration not stated) [Sulconazole (nitrate)] | 100
31 | COCC[n+]1c2c(n(Cc3cnccn3)c1C)C(=O)c1ccccc1C2=O [Sepantronium (bromide)] | 100
32 | CNC(=O)c1cc(Oc2ccc(NC(=O)Nc3ccc(Cl)c(C(F)(F)F)c3)c(F)c2)ccn1 [Regorafenib (monohydrate)] | 98
33 | Cc1cc(C2CCCCC2)n(O)c(=O)c1 [Ciclopirox (olamine)] | 100
34 | OCc1cc([C@@H](O)CNCCCCCCOCCOCc2c(Cl)cccc2Cl)ccc1O [Vilanterol] | 100
35 | COc1cc2ncnc(Nc3ccc(F)c(Cl)c3)c2cc1NC(=O)/C=C/CN1CCCCC1 [Dacomitinib] | 100
36 | CC(C)OC(=O)CCC/C=C\C[C@@H]1[C@@H](/C=C/[C@@H](O)COc2cccc(C(F)(F)F)c2)[C@H](O)C[C@@H]1O [Travoprost] | 100
37 | Cc1cccc(Nc2ccccc2C(=O)O)c1C [Mefenamic acid] | 100
